“And” between values parts separate entries of the source, which are not always exact repeats. Equal entries are not always repeated. In all, about 5,500 compounds went through this assay and about 2,000 (36%) were called active. Inconclusive results (about 18%) are left out. No stated cut-off is given here; in the data, active means normalized growth mostly below about 0.91 (no sharp cut-off); inconclusive means no clear call, values can overlap the other calls; inactive means mostly above about 0.92. This is one part of the list.
Test: chemical genetic growth profiling, strain panel (AID 1159580);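 further: tested at 20 µM; growth read once vehicle control cultures reached saturation at 30 °C; 1 = growth at the plate median or of vehicle wells; lower values mean less growth of the strain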
Settings: S. cerevisiae deletion strains, growth OD

Measured: normalized growth

O=C(O)c1cc(=O)c2cccc(O)c2[nH]1
inactive: locus YAL013W, strain DEP1, hits give low values 0.999 | locus YAL021C, strain ccr4, hits give low values 0.995 | locus YAL026C, strain drs2, hits give low values 1.03 | locus YAL030W, strain snc1, hits give low values 1.01 | locus YBL061C, strain skt5, hits give low values 1.02 | locus YBR009C, strain hhf1, hits give low values 1 | locus YBR021W, strain FUR4, hits give low values 1.03 | locus YBR023C, strain chs3, hits give low values 1.03 | locus YBR171W, strain sec66, hits give low values 1.03 | locus YBR229C, strain ROT2, hits give low values 0.999 | locus YBR231C, strain swc5, hits give low values 1.01 | locus YBR279W, strain paf1, hits give low values 0.984 | locus YCL011C, strain gbp2, hits give low values 1.02 | locus YCL016C, strain dcc1, hits give low values 1.05 | locus YCL029C, strain bik1, hits give low values 0.953 | locus YCL061C, strain MRC1, hits give low values 1.02 | locus YCL069W, strain vba3, hits give low values 1.01 | locus YCR088W, strain abp1, hits give low values 1.02 | locus YDL005C, strain med2, hits give low values 1.01 | locus YDL035C, strain GPR1, hits give low values 1.02 | locus YDL040C, strain nat1, hits give low values 1 | locus YDL074C, strain BRE1, hits give low values 0.995 | locus YDL101C, strain DUN1, hits give low values 0.988 | locus YDL134C, strain PPH21, hits give low values 1.01 | locus YDL185W, strain tfp1, hits give low values 0.959 | locus YDL192W, strain arf1, hits give low values 0.985 | locus YDR001C, strain nth1, hits give low values 1.01 | locus YDR069C, strain doa4, hits give low values 1.03 | locus YDR101C, strain arx1, hits give low values 0.977 | locus YDR137W, strain rgp1, hits give low values 1.01 | locus YDR150W, strain NUM1, hits give low values 0.97 | locus YDR159W, strain sac3, hits give low values 0.981 | locus YDR162C, strain NBP2, hits give low values 1 | locus YDR195W, strain ref2 1 | locus YDR297W, strain sur2, hits give low values 1.01 | locus YDR318W, strain mcm21, hits give low values 0.981 | locus YDR334W, strain swr1, hits give low values 1.02 | locus YDR335W, strain msn5, hits give low values 1.04 | locus YDR388W, hits give low values 0.995 | locus YDR392W, strain spt3, hits give low values 1.08 | locus YDR502C, strain sam2, hits give low values 0.985 | locus YEL003W, strain gim4, hits give low values 1.01 | locus YEL037C, strain rad23, hits give low values 1.01 | locus YEL061C, strain CIN8 (second series), hits give low values 1.02 | locus YEL061C, strain CIN8, hits give low values 0.993 | locus YER015W, strain faa2, hits give low values 1.02 | locus YER016W, strain bim1, hits give low values 1.04 | locus YER110C, hits give low values 0.974 | locus YER111C, strain swi4, hits give low values 1.01 | locus YER155C, strain BEM2 (second series), hits give low values 1.03 | locus YER155C, strain BEM2, hits give low values 0.998 | locus YER167W, strain BCK2, hits give low values 0.994 | locus YFR010W, strain ubp6, hits give low values 1.01 | locus YGL078C, strain dbp3, hits give low values 0.987 | locus YGL086W, strain mad1, hits give low values 0.993 | locus YGL167C, strain pmr1, hits give low values 1.01 | locus YGL173C, strain kem1, hits give low values 1.01 | locus YGL227W, strain vid30, hits give low values 1.01 | locus YGL240W, strain doc1, hits give low values 0.999 | locus YGL248W, strain PDE1, hits give low values 0.991 | locus YGL253W, strain hxk2, hits give low values 1.03 | locus YGR078C, strain PAC10, hits give low values 0.98 | locus YGR135W, strain pre9, hits give low values 0.986 | locus YGR229C, strain SMI1, hits give low values 1.02 | locus YGR252W, strain gcn5, hits give low values 1.15 | locus YHR013C, strain ard1, hits give low values 1.01 | locus YHR027C, strain rpn1, hits give low values 1.03 | locus YHR030C, strain SLT2, hits give low values 0.985 and 0.961 | locus YHR079C, strain IRE1 (second series), hits give low values 0.985 | locus YHR079C, strain IRE1, hits give low values 0.962 | locus YHR094C, strain hxt1, hits give low values 0.964 | locus YHR129C, strain ARP1, hits give low values 0.987 | locus YHR142W, strain chs7, hits give low values 1.03 | locus YHR200W, strain rpn10, hits give low values 0.984 | locus YIL066C, strain RNR3, hits give low values 0.994 | locus YIL073C, strain SPO22, hits give low values 0.949 | locus YIL125W, strain kgd1, hits give low values 0.975 | locus YIR030C, strain dcg1, hits give low values 0.99 | locus YJL092W, strain hpr5, hits give low values 1.02 | locus YJL095W, strain BCK1 (second series), hits give low values 1.03 | locus YJL095W, strain BCK1, hits give low values 0.982 and 0.975 | locus YJL115W, strain asf1, hits give low values 1.01 | locus YJL129C, strain trk1, hits give low values 1.03 | locus YJL134W, strain LCB3, hits give low values 0.992 | locus YJL154C, strain vps35, hits give low values 1.01 | locus YJL164C, strain tpk1, hits give low values 1.01 | locus YJL166W, strain qcr8, hits give low values 0.996 | locus YJL168C, strain set2, hits give low values 0.981 | locus YJL187C, strain SWE1 (second series), hits give low values 0.95 | locus YJL187C, strain SWE1, hits give low values 1.03 | locus YJR043C, strain POL32, hits give low values 0.987 | locus YJR066W, strain TOR1, hits give low values 0.928

Source: PubChem BioAssay AID1159580 (chemical genetic matrix, 2015)
